Here are results for two molecules from PubChem BioAssay AID2687 (National Center for Advancing Translational Sciences (NCATS), 2010).

The source made the active and inactive calls.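 The calls were made as follows: active = potency half-maximal inhibitory concentration below 100 µM; inconclusive = dose-dependent response but potency above 100 µM; inactive = the rest.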

Lysine-specific demethylase 4E (Homo sapiens), sequence (B2RXH2 1-337 limits assumed): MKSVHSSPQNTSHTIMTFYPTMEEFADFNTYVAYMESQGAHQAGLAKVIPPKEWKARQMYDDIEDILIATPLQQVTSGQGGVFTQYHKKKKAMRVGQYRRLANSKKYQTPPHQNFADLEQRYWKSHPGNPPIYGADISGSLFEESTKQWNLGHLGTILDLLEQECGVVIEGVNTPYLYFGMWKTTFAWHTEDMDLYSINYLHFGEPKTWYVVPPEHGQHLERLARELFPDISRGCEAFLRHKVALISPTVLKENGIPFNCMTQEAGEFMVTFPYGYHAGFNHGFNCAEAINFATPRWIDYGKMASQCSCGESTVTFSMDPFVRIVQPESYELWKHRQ

The target of this assay is Lysine-specific demethylase 4E (Homo sapiens) (UniProt B2RXH2). In words: AlphaScreen Assay for Inhibitors of Human Jumonji Domain Containing 2E (JMJD2E). The note with it: recombinant JMJD2E, H3K9me3 peptide demethylation. The source says:
The fine interplay among methylation states of several lysine residues on the tails of histone proteins is a major determinant of the transcriptional state of the associated DNA coding regions and is commonly referred to as the histone code. Histone lysine demethylases catalyze the removal of methyl groups from methylated lysine sidechains on histones H3 and H4, thus antagonizing the reactions catalyzed by histone lysine methyltransferases. […] In search for novel inhibitors of JMJD2E demethylase, a member of the largest set of histone demethylases belonging to the Fe(II) and 2-oxoglutarate oxygenase (2OG) superfamily, we performed a quantitative high-throughput screen (Inglese 2006). See AID 2147 for details on the primary screen. The assay here is a secondary AlphaScreen screen used to validate follow-up compounds. References: Inglese, J., Auld, D., Jadhav, A., Johnson, R., Simeonov, A., Yasgar, A., Zheng, W. and Austin, C. […]
Assay Buffer: 50 mM HEPES pH7.5, 0.01% Tween-20, 0.1% BSA (Cohn Fraction V; Sigma A7030) Peptide: biotin-[…](me3/2)STGGKA Antibody: Abcam Ab1220, Anti-H3K9Me2 Final concentration of components in enzyme reaction: JMJD2E 5 nM, Peptide 30 nM, […] L-Ascorbic Acid, […], DMSO 0.1% Alphascreen beads made up in the dark in assay buffer and pre-incubated for 1 hour in the dark. […] Read plate on BMG Labtech Pherastar FS
For orientation: Alpha assays give light when donor and acceptor beads are brought close together.
With `Oc1ccc(CNc2cccc(F)c2)c2cccnc12`, the Potency is 1.49 µM (active).
Under `O=S(=O)(Nc1ccc(O)c2ncccc12)c1ccccc1F` stands 0.435 µM (active).
